Test results reported in PubChem BioAssay (NCI).
Several values for one entry are separate records, joined by “and”; a condition that tells them apart may be missing. Identical values can stand only once. Compounds without any hit were thinned out: in the full panel of roughly 79,000, 15% have a hit. A structure can be active in one record and inactive in another. Activity calls are given as the source filed them. Rule as the data show it: active = growth inhibition above about 70%; inactive = the rest.

Legend:
[1] = NCI Yeast Anticancer Drug Screen. Data for the wt2 strain (AID 169);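 also: 0% = growth of vehicle-treated yeast cultures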; settings: S. cerevisiae wt2 strain growth inhibition, stronger effect = higher value
Method in brief: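 Yeast cells were exposed to test compounds, and growth inhibition was measured relative to vehicle-treated controls.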

[2] = NCI Yeast Anticancer Drug Screen. Data for the mlh1 strain (AID 171);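 also: 0% = growth of vehicle-treated control cultures of the same strain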; settings: S. cerevisiae mlh1 strain growth inhibition, stronger effect = higher value
Method in brief: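 Yeast carrying a defined genetic alteration in DNA damage repair or cell cycle control were exposed to test compounds. Growth inhibition was measured relative to vehicle-treated controls.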

[3] = NCI Yeast Anticancer Drug Screen. Data for the sgs1 strain (AID 173);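 also: 0% = growth of vehicle-only control cultures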; settings: S. cerevisiae sgs1 mutant, stronger effect = higher value
Method in brief: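 Yeast mutant strains carrying defined defects in DNA damage repair or cell cycle control were exposed to test compounds. Growth inhibition was scored against vehicle-treated controls.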

[4] = NCI Yeast Anticancer Drug Screen. Data for the mlh1 rad18 strain (AID 175); settings: S. cerevisiae mlh1 rad18 strain growth inhibition, stronger effect = higher value
Method in brief: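 Growth inhibition of the yeast strain was measured after compound exposure and expressed relative to vehicle-treated controls. The strain carries defined defects in DNA damage repair.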

[5] = NCI Yeast Anticancer Drug Screen. Data for the rad18 strain (AID 177); settings: S. cerevisiae rad18 mutant growth inhibition, stronger effect = higher value
Method in brief: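 Yeast carrying a defined DNA damage repair alteration were exposed to compounds. Growth inhibition was expressed relative to vehicle-treated controls.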

[6] = NCI Yeast Anticancer Drug Screen. Data for the rad52 strain (AID 147);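 also: 0% = growth of vehicle-treated control cultures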; settings: S. cerevisiae rad52 mutant growth inhibition, stronger effect = higher value
Method in brief: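 Yeast strain carrying a DNA damage repair alteration was exposed to test compounds. Growth inhibition was measured relative to vehicle-treated controls.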

[7] = NCI Yeast Anticancer Drug Screen. Data for the wt1 strain (AID 149);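 also: 0% = growth of vehicle-treated wt1 cultures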; settings: S. cerevisiae wt1 strain (SPY 50644) growth inhibition, stronger effect = higher value
Method in brief: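 Growth inhibition read against vehicle controls after compound exposure of the wt1 yeast strain.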

[8] = NCI Yeast Anticancer Drug Screen. Data for the rad50EPP+ strain (AID 151);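 also: 0% = growth of vehicle-treated control cultures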; settings: S. cerevisiae rad50 mutant strain, stronger effect = higher value
Method in brief: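 Yeast strain carrying rad50 alteration (rad50EPP+) exposed to compounds; growth inhibition measured relative to vehicle-treated controls.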

[9] = NCI Yeast Anticancer Drug Screen. Data for the mgt1 strain (AID 153); settings: S. cerevisiae mgt1 mutant growth inhibition, stronger effect = higher value
Method in brief: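 Yeast mgt1 strain (DNA repair/cell-cycle alteration panel) exposed to compounds; growth inhibition measured relative to vehicle-treated controls.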

[10] = NCI Yeast Anticancer Drug Screen. Data for the rad50 strain (AID 155);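 also: 0% = growth of vehicle-only cultures of the same strain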; settings: S. cerevisiae rad50 strain growth inhibition, stronger effect = higher value
Method in brief: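 Readout: growth inhibition relative to vehicle-treated cultures. Compound exposure was carried out in a genetically defined yeast strain deficient in DNA damage repair.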

[11] = NCI Yeast Anticancer Drug Screen. Data for the mec2-1 strain (AID 157); settings: S. cerevisiae mec2-1 strain, stronger effect = higher value
Method in brief: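 mec2-1 yeast strain, carrying an alteration in DNA damage repair or cell cycle control, was exposed to compounds; growth inhibition was measured relative to vehicle-treated controls.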

[12] = NCI Yeast Anticancer Drug Screen. Data for the rad14 strain (AID 159);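 also: 0% = growth of vehicle-treated control cultures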; settings: S. cerevisiae rad14 strain growth inhibition, stronger effect = higher value
Method in brief: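 Growth inhibition vs vehicle controls; genetically altered yeast strain (DNA damage repair defect) treated with test compounds.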

[13] = NCI Yeast Anticancer Drug Screen. Data for the sgs1 mgt1 strain (AID 161);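 also: 0% = growth of cultures given vehicle only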; settings: S. cerevisiae sgs1 mgt1 strain, stronger effect = higher value
Method in brief: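 Compounds are added to genetically altered yeast, and growth is compared with cultures given vehicle alone to give percent inhibition.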

[14] = NCI Yeast Anticancer Drug Screen. Data for the CLN2oe strain (AID 163);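 also: 0% = growth of vehicle-only control cultures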; settings: S. cerevisiae CLN2oe strain, stronger effect = higher value
Method in brief: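 Yeast cells carrying a defined cell-cycle control alteration were exposed to test compounds. Growth inhibition was scored against vehicle-treated control cultures.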

[15] = NCI Yeast Anticancer Drug Screen. Data for the cln2 rad14 strain (AID 165);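 also: 0% = growth equal to vehicle treated cultures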; settings: S. cerevisiae cln2 rad14 strain, stronger effect = higher value
Method in brief: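 Yeast carrying cln2 and rad14 alterations (cell cycle control and DNA damage repair) were exposed to compounds. Growth inhibition was measured against vehicle-treated controls.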

[16] = NCI Yeast Anticancer Drug Screen. Data for the bub3 strain (AID 167); settings: S. cerevisiae bub3 mutant strain, stronger effect = higher value
Method in brief: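 Readout: yeast growth inhibition, expressed relative to vehicle-only wells. The test organism is a mutant strain from a panel with lesions in DNA repair or checkpoint genes.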

[17] = at 5.0 µM (retest, dose inferred, filed as 0.5)
[18] = at 50.0 µM (retest, dose inferred, filed as 5.0)

Measured: growth inhibition

O=C1C=C(CN(CCCl)CCCl)C(=O)C=C1CN(CCCl)CCCl
inactive: [1]; at 1.2 µM 0% | [1]; at 3.7 µM -3% | [1]; at 11.0 µM -1% | [1]; at 33.0 µM -1% | [1]; at 100.0 µM 4% | [2]; at 1.2 µM -1% | [2]; at 3.7 µM -1% | [2]; at 11.0 µM -1% | [2]; at 33.0 µM 2% | [2]; at 100.0 µM 6% | [3]; at 1.2 µM 0% | [3]; at 3.7 µM 1% | [3]; at 11.0 µM 1% | [3]; at 33.0 µM 12% | [3]; at 100.0 µM 28% | [4]; [17] 2% | [4]; [18] 36% | [5]; at 1.2 µM 4% | [5]; at 3.7 µM 13% | [5]; at 11.0 µM 29%
active: [4]; at 50.0 µM 73.6% | [5]; at 33.0 µM 86% | [5]; at 100.0 µM 90%

Oc1c(Br)cc(Br)cc1Br
59.5% (inactive) and 98.7% (active): [13]; at 50.0 µM
59.6% (inactive) and 99% (active): [4]; at 50.0 µM
35% (inactive) and 97% (active): [4]; [18]
44% (inactive) and 99% (active): [11]; [18]
inactive: [6]; at 1.2 µM 5% | [6]; at 3.7 µM 2% | [6]; at 11.0 µM 3% | [6]; at 33.0 µM 30% | [7]; at 1.2 µM -4% | [7]; at 3.7 µM -7% | [7]; at 11.0 µM 2% | [7]; at 33.0 µM 37% | [8]; at 1.2 µM 3% | [8]; at 3.7 µM 12% | [8]; at 11.0 µM 30% | [8]; at 33.0 µM 60% | [9]; at 1.2 µM 12% | [9]; at 3.7 µM 1% | [9]; at 11.0 µM 24% | [9]; at 33.0 µM 52% | [10]; at 1.2 µM 10% | [10]; at 3.7 µM 4% | [10]; [17] 41% and -1% | [10]; at 11.0 µM 5% | [10]; at 33.0 µM 41% | [11]; at 1.2 µM -1% | [11]; at 3.7 µM -7% | [11]; [17] 25% and 4% | [11]; at 11.0 µM 1% | [11]; at 33.0 µM 38% | [12]; at 1.2 µM -2% | [12]; at 3.7 µM 3% | [12]; at 11.0 µM 0% | [12]; at 33.0 µM 36% | [13]; [17] 7% | [14]; at 1.2 µM -14% | [14]; at 3.7 µM 7% | [14]; at 11.0 µM -1% | [14]; at 33.0 µM 21% | [15]; [17] 47% and -11% | [16]; at 1.2 µM -5% | [16]; at 3.7 µM 18% | [16]; [17] 40% and 0% | [16]; at 11.0 µM 24% | [16]; at 33.0 µM 39% | [1]; at 1.2 µM -8% | [1]; at 3.7 µM -9% | [1]; at 11.0 µM -8% | [1]; at 33.0 µM 26% | [2]; at 1.2 µM -3% | [2]; at 3.7 µM -19% | [2]; at 11.0 µM -9% | [2]; at 33.0 µM 22% | [3]; at 1.2 µM 13% | [3]; at 3.7 µM 12% | [3]; at 11.0 µM 6% | [3]; at 33.0 µM 37% | [4]; [17] 41% and 15%
active: [6]; at 100.0 µM 88% | [7]; at 100.0 µM 91% | [8]; at 100.0 µM 88% | [9]; at 100.0 µM 82% | [10]; at 100.0 µM 91% | [11]; at 100.0 µM 86% | [12]; at 100.0 µM 77% | [13]; [18] 79% and 99% | [14]; at 100.0 µM 89% | [15]; [18] 87% and 99% | [16]; [18] 86% and 98% | [16]; at 50.0 µM 70.3% and 99.2% | [16]; at 100.0 µM 87% | [1]; at 100.0 µM 84% | [2]; at 100.0 µM 78% | [3]; at 100.0 µM 88%
52% (inactive) and 99.5% (active): [11]; at 50.0 µM
49% (inactive) and 98.4% (active): [15]; at 50.0 µM
54% (inactive) and 98% (active): [10]; [18]
66.5% (inactive) and 99% (active): [10]; at 50.0 µM

O=C1C2CC(Cl)C(SSC3CC4C(=O)N(SC(Cl)(Cl)C(Cl)Cl)C(=O)C4CC3Cl)CC2C(=O)N1SC(Cl)(Cl)C(Cl)Cl (centres undefined)
active: [6]; at 1.2 µM 71% | [6]; at 3.7 µM 91% | [6]; at 11.0 µM 96% | [6]; at 33.0 µM 95% | [6]; at 100.0 µM 89% | [7]; at 3.7 µM 83% | [7]; at 11.0 µM 97% | [7]; at 33.0 µM 96% | [7]; at 100.0 µM 93% | [8]; at 1.2 µM 75% | [8]; at 3.7 µM 97% | [8]; at 11.0 µM 98% | [8]; at 33.0 µM 97% | [8]; at 100.0 µM 93% | [9]; at 3.7 µM 98% | [9]; at 11.0 µM 99% | [9]; at 33.0 µM 97% | [9]; at 100.0 µM 92% | [10]; at 3.7 µM 92% | [10]; [17] 98% | [10]; at 11.0 µM 97% | [10]; at 33.0 µM 96% | [10]; [18] 95% | [10]; at 50.0 µM 90.3% | [10]; at 100.0 µM 90% | [11]; at 3.7 µM 91% | [11]; [17] 100% | [11]; at 11.0 µM 99% | [11]; at 33.0 µM 98% | [11]; [18] 98% | [11]; at 50.0 µM 90.4% | [11]; at 100.0 µM 94% | [12]; at 1.2 µM 83% | [12]; at 3.7 µM 96% | [12]; at 11.0 µM 97% | [12]; at 33.0 µM 96% | [12]; at 100.0 µM 90% | [13]; [18] 95% | [13]; at 50.0 µM 89.5% | [14]; at 3.7 µM 96% | [14]; at 11.0 µM 98% | [14]; at 33.0 µM 97% | [14]; at 100.0 µM 90% | [15]; at 50.0 µM 84.9% | [16]; at 1.2 µM 80% | [16]; at 3.7 µM 99% | [16]; at 11.0 µM 99% | [16]; at 33.0 µM 96% | [16]; [18] 98% | [16]; at 50.0 µM 92.8% | [16]; at 100.0 µM 90% | [1]; at 3.7 µM 95% | [1]; at 11.0 µM 98% | [1]; at 33.0 µM 97% | [1]; at 100.0 µM 90% | [2]; at 3.7 µM 97% | [2]; at 11.0 µM 98% | [2]; at 33.0 µM 97% | [2]; at 100.0 µM 93% | [3]; at 1.2 µM 80% | [3]; at 3.7 µM 98% | [3]; at 11.0 µM 97% | [3]; at 33.0 µM 96% | [3]; at 100.0 µM 87% | [4]; [17] 99% | [4]; [18] 96% | [4]; at 50.0 µM 90.8% | [5]; at 1.2 µM 96% | [5]; at 3.7 µM 97% | [5]; at 11.0 µM 97% | [5]; at 33.0 µM 97% | [5]; at 100.0 µM 89%
inactive: [7]; at 1.2 µM 14% | [9]; at 1.2 µM 68% | [10]; at 1.2 µM 49% | [11]; at 1.2 µM 37% | [13]; [17] -9% | [14]; at 1.2 µM 40% | [15]; [17] -20% | [15]; [18] -57% | [16]; [17] -6% | [1]; at 1.2 µM 17% | [2]; at 1.2 µM 64%
